This is an account of results in PubChem BioAssay (Tox21).

Several values for one entry are separate records, joined by “and”; a condition that tells them apart may be missing. Equal values may be shown once. Results filed as inconclusive are left out. Where a call stands in place of a potency, no number is given. Activity calls are given as the source filed them. The call rests on the fitted dose curve; in most records, active means well fitted activation curve with a large enough effect in the signal ratio in the repeat runs (not every such curve was filed as active); inconclusive means weak or mixed curves, or effect the other way; inactive means no such curve, though single readings can be large or run the other way; the % refers to the signal ratio.
Potency means the concentration at half of the fitted maximal effect.

This assay is described as follows: qHTS assay for small molecule agonists of the antioxidant response element (ARE) signaling pathway (AID 743202). The conditions noted are these: HepG2 ARE-bla reporter, beta-lactamase FRET, 16 h; series mostly up to 73.3 µM. The source says: U.S. Tox21 Program National Center for Advancing Translational Sciences [NCATS] NIH Chemical Genomics Center [NCGC] U.S. Environmental Protection Agency [EPA] National Institutes of Environmental Health Sciences [NIEHS] National Toxicology Program [NTP] U.S. Food and Drug Administration [FDA] Tox21 Assay Overview: Oxidative stress has been implicated in the pathogenesis of a variety of diseases ranging from cancer to neurodegeneration. The antioxidant response element (ARE) signaling pathway plays an important role in the amelioration of oxidative stress. The CellSensor ARE-bla HepG2 cell line (Invitrogen) can be used for analyzing the Nrf2/antioxidant response signaling pathway. Nrf2 (NF-E2-related factor 2) and Nrf1 are transcription factors that bind to AREs and activate these genes. The CellSensor ARE-bla Hep G2 cell line contains a beta-lactamase reporter gene under control of the Antioxidant Response Element (ARE) stably integrated into HepG2 cells. The activation of the report gene under culture conditions can be detected by fluorescence intensity. This cell line has been used to screen the Tox21 10K compound library to identify agonists that induce oxidative stress.
Tox21 Assay Protocol Summary: The ARE-bla cells were dispensed at 2,000 cells/5 ul/well in 1536-well black wall/clear bottom plates using a Multidrop dispenser. After the assay plates were incubated at a 37 C/5% CO2 incubator for 5 hours, 23 nL of compounds dissolved in DMSO, positive controls or DMSO only was transferred to the assay plate by a pin tool. The plates were incubated at 37 C for 16 hours. After 1 uL of LiveBLAzer B/G FRET substrate was added using a Flying Reagent Dispenser, the plates were incubated at room temperature for 2 hours, and fluorescence intensity was measured by an Envision plate reader.
(qHTS replaces the single test concentration by a dilution series.)
With `C=CCN(CC=C)C(=O)C(Cl)Cl`, the Potency entry is “inactive”.
With `COP(=O)(OC)OC`, the Potency entry was “inactive”.
Under `CC(C)N(C(=O)SCC(Cl)=C(Cl)Cl)C(C)C` stands “inactive”.
Regarding `CCN(CC)N=O`, the Potency result is “inactive”.
Under `CNC(=O)N(C)c1nnc(C(C)(C)C)s1` stands “inactive”; under `Nc1c(Cl)cc([N+](=O)[O-])cc1Cl`, “inactive”.
Turning to `C=C(C)[C@H]1Cc2c(ccc3c2O[C@@H]2COc4cc(OC)c(OC)cc4[C@@H]2C3=O)O1`, the Potency was 0.0077 µM (active).
On to `OCC(O)CO`, for which the Potency result is “inactive”.
Under `CCCCN(CC)c1c([N+](=O)[O-])cc(C(F)(F)F)cc1[N+](=O)[O-]` stands “inactive”; under `CCOP(=S)(OCC)O/N=C(\C#N)c1ccccc1`, “inactive”; under `O=C(NC(=O)c1c(F)cccc1F)Nc1ccc(Cl)cc1`, “inactive”.
With `Cc1cccc(N)c1N`, the Potency is 9.36 µM (active) and 17.2 µM (active).
For the compound `CCN(CC)C(=O)/C(Cl)=C(\C)OP(=O)(OC)OC`, the Potency entry was “inactive”.
Take `CCCCN(CCCC)N=O`: the Potency entry was “inactive”.
As to `c1nc[nH]n1`, the Potency result was “inactive”.
With `Oc1ccc(-c2ccccc2)cc1`, the Potency was 53.8 µM (active) and 21.7 µM (active).
On to `CC(C)=CC1C(C(=O)OCc2coc(Cc3ccccc3)c2)C1(C)C` (stereo not given), for which the Potency was 54.5 µM (active) and 30.6 µM (active).
Turning to `Nc1ccncc1`, the Potency entry is “inactive”.
Under `ClC1C(Cl)C(Cl)C(Cl)C(Cl)C1Cl` (stereo not given) stands “inactive”; under `Nn1cnnc1`, “inactive”.
Turning to `CCCCNC(=O)n1c(NC(=O)OC)nc2ccccc21`, the Potency result was “inactive”.
Regarding `CC(C)C(=O)OCC(C)(C)C(OC(=O)C(C)C)C(C)C` (stereo not given), the Potency entry is “inactive”.
In the case of `O=P(O)(O)CCCl`, the Potency result is “inactive”.
Regarding `c1ccc(-c2cccc(-c3ccccc3)c2)cc1`, the Potency entry is “inactive”.
Turning to `c1ccc(N=Nc2ccccc2)cc1`, the Potency entry was “inactive”.
Consider `CCN(CC)C(=O)SCc1ccc(Cl)cc1`, for which the Potency entry was “inactive”.
`O=C(O)C(F)(F)C(F)(F)C(F)(F)C(F)(F)C(F)(F)C(F)(F)C(F)(F)F`: the Potency is 27.3 µM (active) and 21.6 µM (active).
As for `CCOC(=S)S`, the entry is “inactive”.
In the case of `CCCCCCCCOC(=O)c1ccccc1C(=O)OCCCCCCCC`, the Potency entry is “inactive”.
On to `N#CC(Br)Br`, for which the Potency was 34.2 µM (active).
Turning to `O=[N+]([O-])c1ccc(O)c([N+](=O)[O-])c1`, the Potency is 48.8 µM (active).
As for `O=[N+]([O-])c1cccc2ccccc12`, the entry is “inactive”.
Consider `CCOc1cc(C=O)ccc1O`, for which the Potency result was “inactive”.
As to `S=C1NCCN1`, the Potency entry was “inactive”.
Consider `COP(=S)(OC)Oc1cc(Cl)c(Cl)cc1Cl`, for which the Potency entry is “inactive”.
Under `CCC(C)c1ccc(O)cc1` (stereo not given) stands “inactive”.
In the case of `O=Cc1ccco1`, the Potency result was “inactive”.
With `NC(=S)Nc1ccccc1`, the Potency result is “inactive”.
With `C=CCc1ccc(OC)cc1`, the Potency result is “inactive”.
Turning to `COc1ccc(C=O)cc1`, the Potency entry is “inactive”.
